In PubChem BioAssay (NCATS):
“And” between values parts separate entries of the source, which are not always exact repeats. Identical values can stand only once. Records with an inconclusive call do not appear. The source made the active and inactive calls. Calls follow the shape of the full dose curve.

Biological target: Thyroid hormone receptor beta (Homo sapiens) (UniProt P10828)
Assay: qHTS assay for small molecule agonists of thyroid hormone receptor beta signaling (AID 588545);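 also: 0% = DMSO only and 100% = 10 nM T3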
Settings: TR-UAS-bla GripTite HEK 293, beta-lactamase ratio, agonist mode, 18 h; series mostly up to 76.7 µM; activation: at the top concentration
Procedure, shortened: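 Stimulation of a TR-driven beta-lactamase reporter was quantified in GripTite HEK 293 cells. Compound series ran for 18 hrs; curves were normalized to T3 and DMSO controls and fitted to yield EC50.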

Chain of Thyroid hormone receptor beta (Homo sapiens) (P10828 whole entry, looked up): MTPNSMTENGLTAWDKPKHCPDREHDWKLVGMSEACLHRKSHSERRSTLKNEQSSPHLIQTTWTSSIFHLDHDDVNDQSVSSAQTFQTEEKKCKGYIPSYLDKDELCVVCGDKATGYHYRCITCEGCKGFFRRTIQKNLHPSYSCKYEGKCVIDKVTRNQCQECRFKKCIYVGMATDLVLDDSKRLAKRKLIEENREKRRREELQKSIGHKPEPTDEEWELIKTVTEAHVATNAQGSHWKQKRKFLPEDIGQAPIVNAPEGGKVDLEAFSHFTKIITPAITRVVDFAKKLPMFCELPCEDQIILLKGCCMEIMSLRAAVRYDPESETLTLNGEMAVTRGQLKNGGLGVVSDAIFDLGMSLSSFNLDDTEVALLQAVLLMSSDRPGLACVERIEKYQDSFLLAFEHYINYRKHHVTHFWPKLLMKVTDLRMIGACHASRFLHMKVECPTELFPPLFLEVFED

Q: For `CC(C#N)CCC#N` (stereo not drawn), which “activation” value is on record?
A: 0.81% (inactive)

Q: Which “activation” value does the source give for `Nc1cc(Cl)ccc1Cl` here?
A: -0.17% (inactive)

Q: For `Nc1cccc(Cl)c1`, which “activation” value is on record?
A: -5.45% (inactive)

Q: For `ClCc1ccccc1`, which “activation” value is on record?
A: -7.88% (inactive)

Q: For `CCC/C=N/O`, which “activation” value is on record?
A: -8.93% (inactive)

Q: With `COc1c(C(C)(C)C)cc([N+](=O)[O-])c(C)c1[N+](=O)[O-]` as the molecule, how does the “activation” value read?
A: -11.5% (inactive)

Q: Which Potency does the source give for `O=S(=O)(Cl)c1ccccc1` here?
A: inactive

Q: Which “activation” value does the source give for `C=CCOCC1CO1` (stereo not drawn) here?
A: 2.94% (inactive)

Q: For `c1ccoc1`, which “activation” value is on record?
A: -12.6% (inactive)

Q: For `Clc1ccccc1`, which “activation” value is on record?
A: -8.06% (inactive)

Q: For `ClC(Cl)(Cl)C(Cl)(Cl)Cl`, which “activation” value is on record?
A: -15.2% (inactive)

Q: Which “activation” value does the source give for `C/C=C/CC#N` here?
A: -2.17% (inactive)

Q: For `ClC(Cl)C(Cl)Cl`, which “activation” value is on record?
A: -21.1% (inactive)

Q: For `Oc1c(Cl)cccc1Cl`, which “activation” value is on record?
A: -1.96% (inactive)

Q: Which “activation” value does the source give for `Brc1cccc(-c2ccccc2)c1` here?
A: -6.09% (inactive)

Q: With `OCCCCO` as the molecule, how does the “activation” value read?
A: -31.1% (inactive)

Q: For `Nn1cnnc1`, which “activation” value is on record?
A: -12.1% (inactive)

Q: For `BrCCc1ccccc1`, which “activation” value is on record?
A: -18.1% (inactive)

Q: With `Cc1ccccc1[N+](=O)[O-]` as the molecule, how does the “activation” value read?
A: -9.55% (inactive)

Q: For `Clc1cc(Cl)c(Cl)c(Cl)c1`, which “activation” value is on record?
A: 0.47% (inactive)

Q: For `Cc1ccc(N)c(C)c1`, which “activation” value is on record?
A: -0.785% (inactive)

Q: For `C1CC2OC2CC1C1CO1` (stereo not drawn), which Potency is on record?
A: inactive

Q: Which “activation” value does the source give for `CC(=O)NNc1ccccc1` here?
A: 3.67% (inactive)

Q: Which Potency does the source give for `Cc1ccc(N=C=O)cc1N=C=O` here?
A: inactive

Q: Which “activation” value does the source give for `C=CC(=O)OC` here?
A: -0.873% (inactive)

Q: With `CCN(CC)N=O` as the molecule, how does the “activation” value read?
A: -28% (inactive)

Q: For `OCC(Cl)CCl` (stereo not drawn), which “activation” value is on record?
A: 1.86% (inactive)

Q: With `CC(C)(Cl)[N+](=O)[O-]` as the molecule, how does the “activation” value read?
A: 1.24% (inactive)

Q: Which “activation” value does the source give for `C[N+](=O)[O-]` here?
A: -12.9% (inactive)

Q: For `CC(C)OC(=O)Cc1ccccc1`, which “activation” value is on record?
A: 2.86% (inactive)

Q: With `ClCC(Br)CBr` (stereo not drawn) as the molecule, how does the “activation” value read?
A: -1.47% (inactive)

Test system: not listed separately
Assay: qHTS assay for small molecule antagonists of retinoid X receptor alpha signaling (AID 588546);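 also: cells stimulated with 9-cis-retinoic acid as agonist; % is scaled to controls: 0 for no effect and ±100 for the full control effect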
Settings: HEK293T RXRa-UAS-bla, beta-lactamase ratio, antagonist mode; measured here: W530 green channel, cytotoxicity proxy
Procedure, shortened: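 Beta-lactamase reporter inhibition, read as CCF4 fluorescence ratio (ex 405, em 460/530 nm) after 2 h at RT. HEK293T UAS-bla cells, 2500/well, were stimulated with 9-cis-RA at 500 or 100 nM final alongside test compound for 18 h at 37 C.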

Q: For `CC(C#N)CCC#N` (stereo not drawn), which max response is on record?
A: -1.82%

Q: Which max response does the source give for `Nc1cc(Cl)ccc1Cl` here?
A: 1.78%

Q: With `Nc1cccc(Cl)c1` as the molecule, how does the max response read?
A: 0.683%

Q: With `ClCc1ccccc1` as the molecule, how does the max response read?
A: -2.86%

Q: For `CCC/C=N/O`, which max response is on record?
A: -10.3%

Q: For `COc1c(C(C)(C)C)cc([N+](=O)[O-])c(C)c1[N+](=O)[O-]`, which max response is on record?
A: -1.47%

Q: Which max response does the source give for `O=S(=O)(Cl)c1ccccc1` here?
A: 25.3% and -4.13%

Q: With `C=CCOCC1CO1` (stereo not drawn) as the molecule, how does the max response read?
A: 2.33%

Q: With `c1ccoc1` as the molecule, how does the max response read?
A: 1%

Q: Which max response does the source give for `Clc1ccccc1` here?
A: -7.38%

Q: For `ClC(Cl)(Cl)C(Cl)(Cl)Cl`, which max response is on record?
A: -34.4%

Q: Which max response does the source give for `CCOC(=O)C1OC1(C)c1ccccc1` (stereo not drawn) here?
A: 1.36%

Q: Which max response does the source give for `C/C=C/CC#N` here?
A: 5.46%

Q: Which max response does the source give for `ClC(Cl)C(Cl)Cl` here?
A: -2.39%

Q: With `Oc1c(Cl)cccc1Cl` as the molecule, how does the max response read?
A: -9.58%

Q: With `C=CCO` as the molecule, how does the max response read?
A: 1.87%

Q: Which max response does the source give for `OCCCCO` here?
A: -5.28%

Q: For `Nn1cnnc1`, which max response is on record?
A: -0.424%

Q: With `BrCCc1ccccc1` as the molecule, how does the max response read?
A: 2.46%

Q: For `Cc1ccccc1[N+](=O)[O-]`, which max response is on record?
A: -5.55%

Q: For `CCCCOC(=O)c1ccccc1N`, which max response is on record?
A: -0.876%

Q: Which max response does the source give for `Clc1cc(Cl)c(Cl)c(Cl)c1` here?
A: -0.278%

Q: For `Cc1ccc(N)c(C)c1`, which max response is on record?
A: 1.29%

Q: For `C1CC2OC2CC1C1CO1` (stereo not drawn), which max response is on record?
A: -7.13% and -27.8%

Q: With `CN(C)C(=O)Cl` as the molecule, how does the max response read?
A: 3.53%

Q: Which max response does the source give for `CC(=O)NNc1ccccc1` here?
A: -2.14%

Q: With `Cc1ccc(N=C=O)cc1N=C=O` as the molecule, how does the max response read?
A: 4.82% and -6.24%

Q: With `O=C(Cl)OCc1ccccc1` as the molecule, how does the max response read?
A: -3.27%

Q: With `C=CC(=O)OC` as the molecule, how does the max response read?
A: -10.6%

Q: Which max response does the source give for `CCN(CC)N=O` here?
A: -3.04%

Q: With `OCC(Cl)CCl` (stereo not drawn) as the molecule, how does the max response read?
A: -11.1%

Q: With `CC(C)CON=O` as the molecule, how does the max response read?
A: -4.96%

Q: Which max response does the source give for `CC[N+](=O)[O-]` here?
A: -3.61%

Q: With `CC(C)(Cl)[N+](=O)[O-]` as the molecule, how does the max response read?
A: -8.14%

Q: With `C[N+](=O)[O-]` as the molecule, how does the max response read?
A: -7.25%

Q: Which max response does the source give for `CC(C)OC(=O)Cc1ccccc1` here?
A: -2.88%

Q: Which max response does the source give for `ClCC(Br)CBr` (stereo not drawn) here?
A: -1.84%
